ADAM17 inh: ADAM17 inhibition, QFRET primary screen; P78536; recombinant ADAM17, EDANS/DABCYL FRET peptide cleavage; inhibition, % at 6.95 µM; 370,000 tested, 0.83% active;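 active = inhibition above the mean of compounds lying between control limits plus 3 SD, set per campaign, cut at about 8.5% in these data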;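 note: 0% = DMSO-only wells as the low control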
Ecoli rRNA inh: inhibitors of bacterial rRNA selective over humanized ribosomes | E. coli WT GFP vs humanized-ribosome RFP mutants, fluorescence, 24 h; hits give low values; DMSO median 0, no signal -100 | GFP signal change (wild-type ribosome), % (concentration not given with the values) | 350,000 tested, 1.6% active | AID 720706;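 active = significant combined selectivity score with lowered wild-type GFP, culture density cut under 30%, mutant RFP and density less affected; inactive = any of these conditions unmet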
ADAM10 inh: ADAM10 inhibition, QFRET primary screen; AID 720582; O14672; recombinant ADAM10, EDANS/DABCYL FRET peptide cleavage, 3 h; inhibition, % at 7 µM; 370,000 tested, 0.62% active;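 active = inhibition above a per-campaign cutoff equal to the mean of compounds falling between control-based bounds plus 3 SD, cut at about 20% in these data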;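 note: 0% = DMSO wells while the 100% control is not disclosed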
Target sequence (O14672 214-748 limits assumed): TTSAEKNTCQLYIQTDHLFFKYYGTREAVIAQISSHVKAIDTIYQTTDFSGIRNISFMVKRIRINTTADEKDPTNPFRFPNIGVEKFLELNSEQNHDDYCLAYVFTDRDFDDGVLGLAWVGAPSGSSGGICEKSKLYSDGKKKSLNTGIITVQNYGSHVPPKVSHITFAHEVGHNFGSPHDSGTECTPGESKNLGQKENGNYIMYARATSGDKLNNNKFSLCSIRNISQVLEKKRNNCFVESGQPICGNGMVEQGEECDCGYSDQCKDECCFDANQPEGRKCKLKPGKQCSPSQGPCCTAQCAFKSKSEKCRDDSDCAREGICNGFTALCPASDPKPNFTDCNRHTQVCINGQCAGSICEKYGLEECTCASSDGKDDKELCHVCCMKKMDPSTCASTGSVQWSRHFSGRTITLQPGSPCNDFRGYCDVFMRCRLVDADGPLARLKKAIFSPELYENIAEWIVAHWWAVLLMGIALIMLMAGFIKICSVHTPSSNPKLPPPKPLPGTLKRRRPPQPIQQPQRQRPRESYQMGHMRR
proKLK7 act: proKLK7 (human) activation, primary screen; purified proKLK7, EDANS-DABCYL substrate fluorescence; 100% is mature enzyme control, 0% vehicle; activation, % at 7 µM; 370,000 tested, 0.9% active; P49862; AID 652039;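 active = activation above the mean of all tested compounds plus 3 SD, computed per campaign excluding outliers beyond control limits, cut at about 13% in these data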
FGF22 binding: shifts melting point of recombinant human FGF22 | Q9HCT0 | recombinant FGF22 thermal shift, SYPRO orange fluorescence; percent of sucrose octasulfate shift, DMSO zero | activity (Tm shift, normalised), % at 9.99 µM | 340,000 tested, 1.5% active | AID 651658;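 active = mean Tm shift, scaled 0 neutral to 100 positive control, at about 1.3% or above, every replicate too, limit read from the data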
ADAM10 ctr: inhibits human ADAM10 in ADAM17 exosite counter-screen | shares compounds with ADAM17 inh | recombinant ADAM10, EDANS/DABCYL FRET peptide cleavage, 3 h | inhibition, % at 6.95 µM | 2,900 tested, 47% active | AID 743256;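 active = mean inhibition over the triplicate runs exceeds the activity threshold set in the earlier primary screen, cut at about 20% in these data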;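 note: 0% = DMSO wells and 100% = marimastat wells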
ADAM17 confirm: human ADAM17 inhibition, confirmation. shares compounds with ADAM17 inh. recombinant ADAM17, EDANS/DABCYL QFRET peptide cleavage. inhibition, % at 6.95 µM. 2,900 tested, 65% active. AID 743257;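 active = mean inhibition across replicates above the hit cutoff set in the primary screen, cut at about 8.5% in these data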;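 note: 0% = DMSO wells and 100% = marimastat wells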
* = called active by the depositor. Rows were chosen to be rich in hits. Some 3.8% of all compounds tested hit in one or more screens of this group.

How did CCCC(=O)N1CCC2(CC1)CN(C(=O)CN1CCOCC1)[C@@H](CO)c1c2c2ccc(OC)cc2n1C do in these assays?
Ecoli rRNA inh: -0.5

What do the screens show for `Cc1cccc(N2CCN(S(=O)(=O)c3ccc(S(=O)(=O)N4CCCC4)cc3)CC2)c1C`?
ADAM17 inh: 0.3; ADAM10 inh: 1.5; proKLK7 act: 0.7

How did Oc1cccc2ccc(Nc3ccccn3)nc12 do in these assays?
ADAM17 inh: 49.6*; ADAM10 inh: 59.8*; proKLK7 act: 0.5; ADAM10 ctr: 31.9*; ADAM17 confirm: 46.8*

What do the screens show for `CCc1cc(-c2nnn(CCC3COCCO3)c2CC)ccc1-c1cn(CCc2c[nH]c3ccccc23)nn1` (centres undefined)?
ADAM17 inh: 8.6*; Ecoli rRNA inh: -5.1; ADAM10 inh: -0.7; proKLK7 act: 1.1; ADAM10 ctr: 15.3; ADAM17 confirm: 9.4*

Results for N#CCSc1nnc(COc2ccccc2)n1-c1ccccc1 ?
ADAM17 inh: 10.8*; ADAM10 inh: 16.0; proKLK7 act: -0.1; ADAM10 ctr: -4.4; ADAM17 confirm: -2.1

Results for COc1ccc(C)cc1N(C(=O)c1ccccc1)c1nc2ccccc2s1 ?
ADAM17 inh: 9.9*; ADAM10 inh: 9.5; proKLK7 act: -1.5; ADAM10 ctr: 25.6*; ADAM17 confirm: 17.7*

What do the screens show for `Oc1c(C(c2ccccn2)N2CCCCC2)cc(Cl)c2cccnc12` (centres undefined)?
ADAM17 inh: 25.5*; Ecoli rRNA inh: -43.0; ADAM10 inh: 10.1; proKLK7 act: -0.8; FGF22 binding: 0.0; ADAM10 ctr: 9.3; ADAM17 confirm: 26.8*

Results for C#CCNC(=O)C[C@H]1C[C@@]2(C(=O)OC)C(=C[C@H](C(C)C)O[C@@H]2C2CC2)N(Cc2cccc3ccccc23)C1=O ?
ADAM17 inh: 8.9*; ADAM10 inh: 10.0; proKLK7 act: -0.8; ADAM10 ctr: 6.3; ADAM17 confirm: 7.6

What do the screens show for `CCOc1ccc(-c2[nH]ncc2-c2ccc(Cl)cc2)c(O)c1`?
ADAM17 inh: 9.9*; Ecoli rRNA inh: -56.8; ADAM10 inh: 15.4; proKLK7 act: 0.1; FGF22 binding: 0.2; ADAM10 ctr: 12.4; ADAM17 confirm: 11.6*

Results for O=C(NCc1ccco1)c1ccc(Br)c(S(=O)(=O)N2CCCCC2)c1 ?
ADAM17 inh: 12.8*; Ecoli rRNA inh: -10.0; ADAM10 inh: 8.4; proKLK7 act: -0.5; ADAM10 ctr: 24.9*; ADAM17 confirm: 5.4

How did C[C@@H]1CN([C@@H](C)CO)C(=O)Cc2cc(NC(=O)Nc3ccc(C(F)(F)F)cc3)ccc2O[C@@H]1CN(C)C(=O)Nc1ccc2c(c1)OCO2 do in these assays?
Ecoli rRNA inh: 1.2; FGF22 binding: 0.1

How did CN1C(=O)c2cc(NC(=O)c3cccc(F)c3)ccc2OC[C@H]2O[C@H](CC(=O)N3CCc4ccccc4C3)CC[C@@H]21 do in these assays?
Ecoli rRNA inh: -6.4; FGF22 binding: -0.2

How did O=S(=O)(Nc1ccc(-c2nnc(SCc3ccc(Cl)cc3)o2)cc1)c1ccccc1 do in these assays?
ADAM17 inh: 9.2*; ADAM10 inh: 18.0; proKLK7 act: 0.1; ADAM10 ctr: 23.2*; ADAM17 confirm: 13.9*

What do the screens show for `COc1ccc(Nc2ccc([N+](=O)[O-])cn2)cc1`?
ADAM17 inh: 10.1*; Ecoli rRNA inh: -0.1; ADAM10 inh: 12.0; proKLK7 act: 0.3; FGF22 binding: 0.3; ADAM10 ctr: 2.9; ADAM17 confirm: 4.8

What do the screens show for `C[C@H]1CN([C@@H](C)CO)C(=O)c2cc(C#CC3CC3)cnc2O[C@H]1CN(C)C(=O)C1CCCCC1`?
Ecoli rRNA inh: 7.9

How did O=C(NCC[C@@H]1CC[C@@H](NC(=O)C2CC2)[C@@H](CO)O1)c1ccc(F)cc1 do in these assays?
Ecoli rRNA inh: 0.7; FGF22 binding: 0.0

Compound activity: PubChem BioAssay, several laboratories
